Each structure is given as a SMILES string. Records with an inconclusive call do not appear. Activity calls are given as the source filed them. Unless noted, calls follow the shape of the dose curve; as a rule, active = well fitted curve in the direction sought with a large enough effect; inconclusive = small, poorly fitted or top-dose-only effect, or another doubt; inactive = no such curve, though single readings can be large; an effect the other way counts as inactive or inconclusive.

The target of test [1] is Luciferin 4-monooxygenase (Photinus pyralis) (UniProt P08659). As to the kind of experiment: Biochemical firefly luciferase enzyme assay for NPC (AID 624030).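 Also: purified P. pyralis luciferase at 10 nM with luciferin and ATP substrate; nearly all actives have a fitted effect of over 70% in size.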 In a few lines:
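Counter-screen for direct inhibition of the luciferase enzyme by approved-drug library compounds, run at 10 nM enzyme in 50 mM Tris acetate (final). Luminescence was read within 5 min of enzyme-buffer addition and normalized to PTC124 versus DMSO (0%).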

A short description of test [2]: S16 Schwann cell viability assay (CellTiter-Glo assay) (AID 624031).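 Also: cellular ATP luminescence as a viability measure; nearly all actives have a fitted effect of over 70% in size.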 A digest of the protocol:
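Native S16 rat Schwann cells in DMEM/10% FBS without phenol red were incubated overnight, then exposed to compounds for 24 h at 37 °C/5% CO2. Viability was read as ATP luminescence (CellTiter-Glo), normalized to no-cell wells and DMSO (0%).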
Background: In ATP-based viability assays light output follows the ATP content of the culture.

Test [3] is described as follows: S16 Schwann cell PMP22 intronic element beta-lactamase assay (AID 624044; calls by dose curve; also: nearly all actives have a fitted effect of over 15% in size; also: potency is read from the fitted curve at half-maximal effect). Conditions: S16 rat Schwann cells, PMP22 element beta-lactamase FRET, 24 h; ratio activity, negative = inhibition: at 38.3 µM (top of the series). In a few lines:
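Beta-lactamase reporter under a PMP22 intronic regulatory element in stable S16 rat Schwann cells; 24 h compound exposure. 460 nm blue signal normalized between DMSO (0%) and potassium clavulanate, with 535 nm FRET tracking viability; curves classed by r2 and response.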

The subject of a further test is 7G8. As to the kind of experiment: qHTS profiling for inhibitors of Plasmodium falciparum proliferation (AID 504749). Also: nearly all actives have a fitted effect of over 60% in size. Also: potency is read from the fitted curve at half-maximal effect. Conditions: P. falciparum in erythrocytes, SYBR Green DNA, 72 h; series mostly up to 28.7 µM. A digest of the protocol:
(§1)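 Quantitative HTS: compounds pinned into medium, infected erythrocytes added (0.3% parasitemia, 2.5% hematocrit), 72 h culture at 37 C under 5% CO2. Saponin/Triton lysis with SYBR Green I, overnight RT, then fluorescence read.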
For orientation: In qHTS, concentration-response curves come from the screen itself.

Another test concerns ATS95. The test is described as above. Conditions: P. falciparum in erythrocytes, SYBR Green DNA, 72 h; series mostly up to 28.7 µM. A digest of the protocol:
as §1

The next test relates to CP215. The description is as above. The conditions noted are these: P. falciparum in erythrocytes, SYBR Green DNA, 72 h; series mostly up to 28.7 µM. A digest of the protocol: as §1
In a further test the test system is CP247. The description is as above. The conditions noted are these: P. falciparum in erythrocytes, SYBR Green DNA, 72 h; series mostly up to 28.7 µM. In a few lines:
as §1

The next test has as its system CP260. The description is as above. Conditions: P. falciparum in erythrocytes, SYBR Green DNA, 72 h; series mostly up to 28.7 µM. In a few lines: as §1
Another test has as its system CP266. Described as above. The conditions noted are these: P. falciparum in erythrocytes, SYBR Green DNA, 72 h; series mostly up to 28.7 µM. A digest of the protocol: as §1
Another test deals with CP291. The description is as above. The conditions noted are these: P. falciparum in erythrocytes, SYBR Green DNA, 72 h; series mostly up to 28.7 µM. In a few lines:
as §1

The next test deals with CP297. The description is as above. The conditions noted are these: P. falciparum in erythrocytes, SYBR Green DNA, 72 h; series mostly up to 28.7 µM. A digest of the protocol: as §1
The next test concerns CP335. The test is described as above. The conditions noted are these: P. falciparum in erythrocytes, SYBR Green DNA, 72 h; series mostly up to 28.7 µM. A digest of the protocol: as §1
The test system of the next test is DIV17. The description is as above. Conditions: P. falciparum in erythrocytes, SYBR Green DNA, 72 h; series mostly up to 28.7 µM. In a few lines:
as §1

For another test, the system named is GB4. The description is as above. Conditions: P. falciparum in erythrocytes, SYBR Green DNA, 72 h; series mostly up to 28.7 µM. A digest of the protocol: as §1
The next test concerns P93_24. The description is as above. Conditions: P. falciparum in erythrocytes, SYBR Green DNA, 72 h; series mostly up to 28.7 µM. In a few lines:
as §1

For the next test, the system named is PC15. The test is described as above. Conditions: P. falciparum in erythrocytes, SYBR Green DNA, 72 h; series mostly up to 28.7 µM. In a few lines:
as §1

A further test has as its system PC26. The description is as above. Conditions: P. falciparum in erythrocytes, SYBR Green DNA, 72 h; series mostly up to 28.7 µM. A digest of the protocol:
as §1

Another test deals with PC49. The description is as above. The conditions noted are these: P. falciparum in erythrocytes, SYBR Green DNA, 72 h; series mostly up to 28.7 µM. A digest of the protocol: as §1
A further test relates to TAB109. The test is described as above. Conditions: P. falciparum in erythrocytes, SYBR Green DNA, 72 h; series mostly up to 28.7 µM. A digest of the protocol:
as §1

The subject of the next test is TAB165. Described as above. Conditions: P. falciparum in erythrocytes, SYBR Green DNA, 72 h; series mostly up to 28.7 µM. A digest of the protocol: as §1

Luciferin 4-monooxygenase (Photinus pyralis), sequence (P08659 whole entry, looked up): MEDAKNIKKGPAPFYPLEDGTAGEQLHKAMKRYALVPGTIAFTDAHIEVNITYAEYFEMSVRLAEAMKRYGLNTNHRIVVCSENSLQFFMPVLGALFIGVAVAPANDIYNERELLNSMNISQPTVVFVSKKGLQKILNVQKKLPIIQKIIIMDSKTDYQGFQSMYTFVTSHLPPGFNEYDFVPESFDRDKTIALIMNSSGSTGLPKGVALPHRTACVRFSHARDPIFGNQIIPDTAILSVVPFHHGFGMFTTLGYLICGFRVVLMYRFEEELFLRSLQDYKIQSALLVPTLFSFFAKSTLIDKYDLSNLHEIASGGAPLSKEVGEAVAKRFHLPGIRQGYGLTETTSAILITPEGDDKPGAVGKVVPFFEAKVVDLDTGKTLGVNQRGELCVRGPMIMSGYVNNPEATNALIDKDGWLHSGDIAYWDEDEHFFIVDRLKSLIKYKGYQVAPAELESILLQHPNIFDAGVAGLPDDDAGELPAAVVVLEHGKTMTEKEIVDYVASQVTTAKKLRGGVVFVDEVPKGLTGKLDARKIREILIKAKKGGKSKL

On to `C=NC(C(=O)NC1C(=O)N2C1SC(C)(C)C2C(=O)O)c1ccccc1` (stereo unspecified), for which the Potency entry (in test [1]; in [2]; in test [3]; with 7G8; with ATS95; in the test on CP215) was “inactive” in each case. For the same compound, the Potency result in the test on CP247, in the test on CP260, with CP266, in the test on CP291, in the test with CP297 and in the test on CP335 was “inactive” throughout. Besides, the Potency result in the test with DIV17, in the test with GB4, with P93_24, in the test on PC15, with PC26 and in the test with PC49 was “inactive” throughout. The Potency result in the test on TAB109 and with TAB165 was “inactive” in each case.

As to `CCCCCCCCCCCCCCCC(=O)OC[C@H](O)[C@H]1OC[C@@H](O)[C@@H]1O`, the Potency result (in [2]; in test [3]; in the test on 7G8; with ATS95; with CP215; in the test with CP247) was “inactive” in each case. Further, the Potency entry in the test with CP260, in the test on CP266, in the test with CP291, with CP297, with CP335 and with DIV17 was “inactive” each time. For the same compound, the Potency entry with GB4, with P93_24, in the test with PC15, in the test on PC26, in the test on PC49 and in the test with TAB165 was “inactive” throughout.

On to `C=CC1CN2CCC1CC2[C@@H](O)c1ccnc2ccc(OC)cc12` (stereo partly specified), for which the Potency entry in [1], in test [2] and in test [3] was “inactive” in each case. Further, the Potency was 0.0501 µM (active) in the test with 7G8; 0.251 µM (active) in the test with ATS95; 0.478 µM (active) in the test with CP215; 1 µM (active) with CP247; 0.355 µM (active) in the test on CP260; 0.953 µM (active) in the test on CP266. For the same compound, the Potency in the test on CP291 was 0.478 µM (active); with CP297, 0.757 µM (active); in the test with CP335 it was 0.338 µM (active); in the test with DIV17 it was 0.135 µM (active); with GB4, 0.135 µM (active); with P93_24, 0.398 µM (active). The Potency in the test on PC15 was 0.0891 µM (active); in the test with PC26, 0.239 µM (active); in the test on PC49, 0.282 µM (active); in the test on TAB109, 0.112 µM (active); with TAB165, 0.251 µM (active).

Consider `NC(=O)C1CC2(NC(=O)NC2=O)c2cc(F)ccc2O1` (stereo unspecified), for which the Potency result (in [1]; in [2]; with 7G8; with ATS95; with CP215; in the test with CP247) was “inactive” throughout. In addition, the Potency result in the test with CP260, in the test with CP266, in the test with CP291, in the test on CP297, with CP335 and in the test with DIV17 was “inactive” in each case. The Potency result in the test on GB4, in the test with P93_24, with PC15, in the test on PC26, in the test on PC49 and with TAB109 was “inactive” in each case. Also, in the test on TAB165, the Potency result is “inactive”.

For `CCCCC(=O)OCC(=O)[C@]1(O)Cc2c(O)c3c(c(O)c2[C@H](OC2CC(NC(=O)C(F)(F)F)C(O)C(C)O2)C1)C(=O)c1c(OC)cccc1C3=O` (stereo partly specified), the Potency result in test [1] and in [2] was “inactive” each time. For the same compound, the Potency is 2.51 µM (active) in test [3]; 1.26 µM (active) with 7G8; 2 µM (active) in the test with ATS95; 4.78 µM (active) in the test on CP215; 3.16 µM (active) with CP247; 2 µM (active) with CP260. Further, the Potency in the test on CP266 is 1.69 µM (active); in the test on CP291 it was 4.26 µM (active); in the test on CP297 it was 1.51 µM (active); in the test with CP335, 1.51 µM (active); in the test on DIV17, 1.51 µM (active); in the test with GB4, 3.79 µM (active). The Potency in the test with P93_24 is 2 µM (active); in the test with PC15, 3.55 µM (active); with PC26, 1.51 µM (active); in the test on TAB109, 2 µM (active); in the test on TAB165, 2.24 µM (active).

Source of the values: PubChem BioAssay (NCATS).
